TTR transcr act: TTR transcription activators in neuroblastoma reporter cells, primary screen, cell-based, luminescence, SH-SY5Y, TTR promoter Gaussia luciferase; 100% = recombinant luciferase protein wells; activation, % at 16.7 µM; 92,000 tested, 1.3% active; AID 1117267, 2014;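 active = activation above the mean of all tested compounds plus 3 SD, cut at about 9.5% in these data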;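 note: cells exposed to compounds for one day before reading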
HuH7 TTR inh: TTR promoter reporter inhibitors in hepatoma cells, counter-screen for TTR transcription activator project, cell-based, luminescence, HuH7 hepatoma; HuH7 TTR promoter-Gaussia luciferase reporter; AID 1117279, 2014; shares compounds with TTR transcr act; 1,100 tested, 4% active; inhibition, % at 16.7 µM;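 active = average inhibition above the solvent-only control wells' mean plus 3 SD, cut at about 15% in these data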;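 note: inhibitors lower well luminescence so higher value means more inhibition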
TTR up confirm: TTR transcription activators, retest, confirmation, cell-based, luminescence, SH-SY5Y, triplicate | shares compounds with TTR transcr act | SHSY5Y TTR promoter Gaussia luciferase; 100% = purified Lucia enzyme wells, no cells | activation, % at 16.7 µM | 1,100 tested, under 10 active | AID 1117280, 2014;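 active = mean activation above a set limit taken from the earlier primary screen, cut at about 11% in these data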
Numbers stand for hits; i = inactive. Many of the other results were omitted from the sample, so hits are more common in it than they were.

SMILES	TTR transcr act	others
O=S1(=O)CCOC[C@H](c2ccccc2)N1Cc1cccc(F)c1	12.9	HuH7 TTR inh=i;TTR up confirm=i
N#CCCN(Cc1cccnc1)C(=S)NC1CC2C=CC1C2 (configuration not stated)	10.3	HuH7 TTR inh=i;TTR up confirm=i
Cc1noc(/C=C/c2cccs2)c1S(=O)(=O)N1CCC(C(=O)NCCCN2CCCC(C)C2)CC1 (configuration not stated)	i
COCC(C)NC(=O)Cn1c(SCc2ccccc2)nc2ccccc21 (configuration not stated)	i
CC(=O)C1C(C)CC2C3CCC4CC(=O)CCC4(C)C3CCC21C (configuration not stated)	i
O=C(COC(=O)c1ccc2ccccc2c1O)Nc1ccccc1	i
Cc1cc(C)cc(-c2c(C(=O)c3ccc(Br)cc3)[nH]c(N)c2C(=O)NCc2ccc(Cl)cc2)c1	i
Cc1cc(NC(=O)C2CC2)ncc1NC(=O)c1ccccn1	i
COC(=O)[C@]12C[C@H](CC(=O)NCCc3ccccc3OC)C(=O)N(Cc3ccc(Cl)cc3Cl)C1=C[C@H](C(C)C)O[C@@H]2C1CC1	i
Cc1cccc(C)c1-n1nnnc1C1(C)CN(S(C)(=O)=O)CC(=O)N1Cc1ccc(F)cc1 (configuration not stated)	i
O=C1CCCc2c1cc(C(=O)O)c(=O)n2-c1ccccc1	i
C#CCNC(=O)C1=C[C@@H](C2CC2)C[C@@H](OCCCCO)O1	i
O=C(c1ccc(Cl)cc1)C1CCN(c2ncnc3sccc23)CC1	i
CC(C)(OC(=O)c1ccc(C#N)cc1)c1cc2ccccc2c(=O)o1	i
O=C(CN1C(=O)C(=O)N(Cc2ccco2)C1=O)c1c[nH]c2ccccc12	11	HuH7 TTR inh=i;TTR up confirm=i
CC(=O)c1ccc(Nc2cc(C)nc3ncnn23)cc1	i
O=C(COc1ccccc1)N1CCN(c2ccccc2)CC1	i
COC(=O)[C@]12C[C@H](CC(=O)NCC3CCCCC3)C(=O)N(Cc3ccc(Cl)cc3Cl)C1=C[C@H](COCc1ccccc1)O[C@@H]2C	i
Cc1ccc(S(=O)(=O)N2C=C(c3ccccc3)c3ccccc3-c3ccccc32)cc1	i
Nn1c(SCC(=O)Nc2ccc3c(c2)OCO3)nncc1=O	i
Cc1csc(SCC(=O)NC23CC4CC(CC(C4)C2)C3)n1	11.3	HuH7 TTR inh=i;TTR up confirm=i
CC(C)CCN1NC2(CCCC(C)C2)NC1=S (configuration not stated)	13	HuH7 TTR inh=i;TTR up confirm=i
CCOc1ccc(CCNC(=O)c2cc(-c3ccccc3)c(N3CCOCC3)s2)cc1OC	i
Cc1ccc(Cn2ncc3c(N4CCN(C5CCCC5)CC4)ncnc32)cc1	i
C/C=C\C=C/C(=O)Nc1cccc(C2=NOC3(C2)C[C@H](C(N)=O)N(C(=O)c2ccc(OC)cc2)C3)c1 (some centres not stated)	16
SMILES	TTR transcr act	others
NC(=O)Cn1nc(-c2ccccc2)nc1-c1ccccc1	i
COc1cc(OC)cc(C(=O)OCC(=O)Nc2ccc(N3CCCCC3)cc2)c1	12.4	HuH7 TTR inh=i;TTR up confirm=i
COc1ccc(C(=O)C2CCN(c3ncnc4sccc34)CC2)cc1	i
COC(=O)[C@]12CCCCC=C1N(Cc1ccc(OC)cc1)C(=O)[C@@H]2CC(=O)NCCCN1CCCC1=O	i
Cc1nc(SCC(N)=O)[nH]c(=O)c1C	i
COCCNC(=O)c1c(N)[nH]c(C(=O)c2ccc(Br)cc2)c1-c1c(OC)ccc2ccccc12	i
Cc1ccccc1NC(=O)c1ccccn1	i
CCCCNC(=O)C[C@H]1C[C@@]2(C(=O)OC)C(=C[C@H](C(C)C)O[C@@H]2C2CC2)N(CCc2ccc(OC)c(OC)c2)C1=O	i
CC(C)CC1CCCC12NC(=O)NC2=O (configuration not stated)	i
Nc1ccc2c3c(ccc([N+](=O)[O-])c13)CC2	i
CC(C)(O)C(O)COc1c2ccoc2cc2oc(=O)ccc12 (configuration not stated)	i
Cc1ccc(CNC(=O)Cc2ccc(-c3ccccc3)cc2)cc1	13	HuH7 TTR inh=53;TTR up confirm=i
Cc1ccc(OCCOc2ccc(Cl)cc2Cl)c(Br)n1	i
CN(C(=O)[C@@H](C1CC1)[C@@H](O)c1ccc(Cl)cc1)c1ccccc1	i
Cc1cc([N+](=O)[O-])nn1CCCC(=O)NCc1ccccc1	i
CC1CCCCC12NC(=O)N(CC(=O)N1CCN(S(=O)(=O)c3ccc(Cl)s3)CC1)C2=O (configuration not stated)	i
Cc1ccc(C(=O)OCC(=O)NC2CCCc3ccccc32)o1 (configuration not stated)	18.1	HuH7 TTR inh=i;TTR up confirm=i
COc1ccc(S(=O)(=O)Nc2ccc(C)cn2)cc1	14	HuH7 TTR inh=i;TTR up confirm=i
O=C(COC(=O)c1cc[n+]([O-])cc1)Nc1ccccc1Sc1ccccc1	i
CCCCNc1nc(Cl)nc(Nc2ccc(C)cc2)n1	i
COc1ccccc1NS(=O)(=O)c1cc(N2Cc3ccccc3C2=N)ccc1N1CCOCC1	i
CC(=O)c1cccc(N(CC(=O)Nc2ccccc2F)S(C)(=O)=O)c1	i
COc1ccc(CNC2CCC23CCC(c2ccccc2)CC3)cc1OC (configuration not stated)	i
CC(C)c1ccccc1OCCCCCN1CCOCC1	i
Cc1ccc([C@H]2C[C@H](n3cc(-c4ccc(F)cc4)nn3)[C@@H](O)CN2C(=O)C2CCCCC2)cc1	i
SMILES	TTR transcr act	others
Cc1cc(OCc2cc3c(cc2Cl)OCO3)c2c(C)cc(=O)oc2c1	11.3	HuH7 TTR inh=i;TTR up confirm=i
CC(=O)OCCC(CC(C)C)NC(=O)[C@H](CC(C)C)NC(=O)OCc1ccccc1 (some centres not stated)	i
CC1CC(C)CN(S(=O)(=O)c2cccc3nsnc23)C1 (configuration not stated)	i
CCOc1ccc(S(=O)(=O)NCCC(=O)NCC2(N3CCCCC3)CCCCC2)cc1	i
COc1ccccc1N1CCN(C(=O)CCc2nnc3ccc(N4CCC(C)CC4)nn23)CC1	i
O=C(COC(=O)c1ccccn1)Nc1cccc(Cl)c1Cl	i
CN1CCC(N[C@@H](Cc2c[nH]c3ccccc23)C(=O)NCCCc2ccccc2)(C(=O)NCCc2c[nH]c3ccccc23)CC1	i
Cn1cccc1/C=N/NC(=O)C(O)c1ccccc1 (configuration not stated)	25	HuH7 TTR inh=i;TTR up confirm=i
CCOC(=O)[C@]12CCCC=C1N(Cc1ccc(OC)cc1)C(=O)[C@@H]2CC(=O)NCCC(C)C	i
CCCCc1cc(=O)oc2c(C)c(OCc3nn[nH]n3)ccc12	i
CS(=O)(=O)N(CC(=O)N/N=C/c1cc([N+](=O)[O-])ccc1Cl)c1ccccc1	i
COc1ccc(S(=O)(=O)N2CCC(C(=O)NC3CCCCC3)CC2)cc1C	i
Cc1cc(C)n(CC(O)COc2cccc(OCC(O)Cn3nc(C)cc3C)c2)n1 (configuration not stated)	i
Cc1ccc(S(=O)(=O)c2nc(-c3ccco3)oc2SCC(N)=O)cc1	i
Cc1ccccc1C(=O)c1ccccc1C(=O)c1ccccc1	i
CC/C(=N/NC(=O)CCC(=O)Nc1ccccc1OC)c1ccccc1	i
Cc1ccc(-c2cc(C(=O)NC3CCCC3)no2)cc1	i
CC1CCN(CC(=O)NCCc2ccc(F)cc2)CC1	i
Cc1cccc(-c2nc(CSc3nc4c(c(=O)[nH]3)CCC4)c(C)o2)c1	i

From PubChem
